The values below come from the supplement of paper PMC12297408.

This test has as its system Plasmodium falciparum NF54/iGP1_RE9H ulg8 stage V gametocytes. The test can be described thus: gametocyte viability (luciferase signal relative to DMSO control) (% of DMSO control); higher = less gametocytocidal activity, active = 50 or less. To be noted: exposure time: 72 h. An outline of the steps: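 NF54/iGP1_RE9Hulg8 stage V gametocytes (day 12; ~2.5% gametocytemia, 3% hematocrit) were incubated with compounds at 10 µM or 1 µM final, in one well each, for 72 h at 37 °C in medium with 0.5% Albumax II. Luminescence after D-luciferin addition was read on an IVIS Lumina II. Viability refers to the mean of plate DMSO vehicle wells.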

Each structure is given as a SMILES string. Structures can show the parent of a compound that is named as a salt. Hit rate of the full screen: of about 1,300 compounds, about 40 (3%) showed activity. The list comes from a sample in which actives are over-represented; it also holds similar structures and randomly drawn compounds. A number with no mark means an inactive call.

As for `CCCNCC(O)COc1ccccc1C(=O)CCc1ccccc1` (stereo not given) [Propafenone hydrochloride], the gametocyte viability runs as follows: (concentration: 1 µM) 81.6; (concentration: 10 µM) 75.7.
The matching figures for `COc1cc(NC(C)CCCN)c2ncccc2c1` (stereo not drawn) [Primaquine diphosphate]: 83.1 and 35.1 (active).
The matching figures for `Cc1scc2c1N(C(=O)CN1CCN(C)CC1)c1ccccc1NC2=O` [Telenzepine dihydrochloride]: 97.8 and 96.3.
The matching figures for `N/C(=N\C(=O)c1nc(Cl)c(N)nc1N)NCc1ccccc1` [Benzamil hydrochloride]: 88.7 and 81.1.
Consider `COc1cc(N)c(Cl)cc1C(=O)NC1CCN(CCCOc2ccc(F)cc2)CC1OC` (stereo not given) [Cisapride], for which the gametocyte viability is 95.9 (concentration: 1 µM) and 96.7 (concentration: 10 µM).
The matching figures for `COC1=CC(=O)C[C@@H](C)[C@]12Oc1c(Cl)c(OC)cc(OC)c1C2=O` [Griseofulvin]: 89.3 and 84.6.
The matching figures for `Clc1ccc2nsnc2c1NC1=NCCN1` [Tizanidine HCl]: 93.4 and 98.4.
Regarding `CN(N=O)C(=O)N[C@H]1C(O)O[C@H](CO)[C@@H](O)[C@@H]1O` (mixture of isomers) [Streptozotocin], the gametocyte viability runs as follows: (concentration: 1 µM) 84.7; (concentration: 10 µM) 92.1.
The matching figures for `Cc1cccc(Nc2ccccc2C(=O)O)c1C` [Mefenamic acid]: 94 and 94.6.
Take `O=C1Cc2cc(CCN3CCN(c4nsc5ccccc45)CC3)c(Cl)cc2N1` [Ziprasidone  Hydrochloride]: the gametocyte viability was 82.9 (concentration: 1 µM) and 71.6 (concentration: 10 µM).
The matching figures for `CC(=O)OC[C@H]1O[C@@H]([S-])[C@H](OC(C)=O)[C@@H](OC(C)=O)[C@@H]1OC(C)=O.CCP(CC)CC.[Au+]` [Auranofin]: 82.6 and 3.03 (active).
The matching figures for `O=C1c2cccc3c2[C@H](CCC3)CN1[C@@H]1CN2CCC1CC2` [Palonosetron hydrochloride]: 85.5 and 81.6.
The matching figures for `CCN[C@H]1C[C@H](C)S(=O)(=O)c2sc(S(N)(=O)=O)cc21` [Dorzolamide hydrochloride]: 80.2 and 87.2.
On to `N=C(N)NC(=N)NCCc1ccccc1` [Phenformin hydrochloride], for which the gametocyte viability reads like this: (concentration: 1 µM) 83.8; (concentration: 10 µM) 83.6.
In the case of `NCCc1cc[nH]n1` [Betazole hydrochloride], the gametocyte viability (concentration: 1 µM) was 94.2 and the gametocyte viability (concentration: 10 µM) was 94.2.
In the case of `C[C@]12CCC(=O)C=C1C=C[C@@H]1[C@@H]2CC[C@@]2(C)[C@H]1CC[C@@]21CCC(=O)O1` [Canrenone], the gametocyte viability is, setting by setting: (concentration: 1 µM) 80; (concentration: 10 µM) 83.7.
The matching figures for `CC(=O)OCC(=O)[C@@]12N=C(C)O[C@@H]1C[C@H]1[C@@H]3CCC4=CC(=O)C=C[C@]4(C)[C@H]3[C@@H](O)C[C@@]12C` [Deflazacort]: 95.7 and 104.
As for `C[C@@H](O)[C@H]1C(=O)N2C(C(=O)O)=C(SCCNC=N)C[C@H]12` [Imipenem], the gametocyte viability by setting is: (concentration: 1 µM) 88.8; (concentration: 10 µM) 87.5.
The matching figures for `N=C(NCCCCCCNC(=N)NC(=N)Nc1ccc(Cl)cc1)NC(=N)Nc1ccc(Cl)cc1` [Chlorhexidine]: 92.1 and 1.08 (active).
Consider `CN(C)CCc1c[nH]c2ccc(Cn3cncn3)cc12` [Rizatriptan benzoate], for which the gametocyte viability (concentration: 1 µM) was 84.2 and the gametocyte viability (concentration: 10 µM) is 84.
The matching figures for `CC=C(C)C(=O)OC1C(OC(C)=O)C2(CO)C(O)CC3(C)C(=CCC4C5(C)CCC(OC6OC(C(=O)O)C(OC7OC(CO)C(O)C(O)C7O)C(O)C6OC6OC(CO)C(O)C(O)C6O)C(C)(CO)C5CCC43C)C2CC1(C)C` (stereo not drawn) [Beta-Escin]: 90.1 and 93.2.
In the case of `CCOC(=O)C1=C(COCCN)NC(C)=C(C(=O)OC)C1c1ccccc1Cl` (stereo not given) [Amlodipine], the gametocyte viability is 82.2 (concentration: 1 µM) and 63.1 (concentration: 10 µM).
On to `CC(=O)Nc1c(I)c(C(=O)N[C@H]2C(O)O[C@H](CO)[C@@H](O)[C@@H]2O)c(I)c(N(C)C(C)=O)c1I` (stereo not given in full) [Metrizamide], for which the gametocyte viability by setting is: (concentration: 1 µM) 84.7; (concentration: 10 µM) 88.9.
With `Cc1cc(C2CCCCC2)n(O)c(=O)c1` [Ciclopirox ethanolamine], the gametocyte viability is 85.5 (concentration: 1 µM) and 86.8 (concentration: 10 µM).
In the case of `C[C@@H](O[C@H]1OCCN(Cc2n[nH]c(=O)[nH]2)[C@H]1c1ccc(F)cc1)c1cc(C(F)(F)F)cc(C(F)(F)F)c1` [Aprepitant], the gametocyte viability is 87.7 (concentration: 1 µM) and 75.4 (concentration: 10 µM).
